From PubChem BioAssay AID1159580 (chemical genetic matrix, 2015)
Where “and” joins values, the source holds several entries; their conditions need not be identical. Equal values may be shown once. In all, about 5,500 compounds went through this assay and about 2,000 (36%) were called active. Not shown: some 18% with an inconclusive outcome. Rule as the data show it: active = normalized growth mostly below about 0.91 (no sharp cut-off); inconclusive = no clear call, values can overlap the other calls; inactive = mostly above about 0.92. The list shows a part of the results.

Assay: chemical genetic growth profiling, strain panel (AID 1159580);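 also: tested at 20 µM; growth read once vehicle control cultures reached saturation at 30 °C; 1 = growth at the plate median or of vehicle wells; lower values mean less growth of the strain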
Conditions: growth OD

Measured: normalized growth

O=C(O)CCCc1ccc(N(CCCl)CCCl)cc1
inactive: S. cerevisiae deletion strains, locus YKL009W, strain mrt4, active compounds read low 0.92 | S. cerevisiae deletion strains, locus YKL068W, active compounds read low 0.973 | S. cerevisiae deletion strains, locus YKL085W, strain MDH1 (second series), active compounds read low 0.942 | S. cerevisiae deletion strains, locus YKL085W, strain MDH1, active compounds read low 0.942 | S. cerevisiae deletion strains, locus YKL160W, strain elf1, active compounds read low 0.927 | S. cerevisiae deletion strains, locus YKR001C, strain vps1, active compounds read low 0.985 | S. cerevisiae deletion strains, locus YKR026C, strain gcn3, active compounds read low 0.971 | S. cerevisiae deletion strains, locus YKR091W, strain srl3, active compounds read low 0.962 | S. cerevisiae deletion strains, locus YLL001W, strain dnm1, active compounds read low 1.01 | S. cerevisiae deletion strains, locus YLL026W, active compounds read low 0.984 | S. cerevisiae deletion strains, locus YLL041C, strain sdh2, active compounds read low 0.963 | S. cerevisiae deletion strains, locus YLR027C, strain aat2, active compounds read low 0.949 | S. cerevisiae deletion strains, locus YLR039C, strain RIC1, active compounds read low 0.974 | S. cerevisiae deletion strains, locus YLR058C, strain SHM2, active compounds read low 0.977 | S. cerevisiae deletion strains, locus YLR102C, strain apc9, active compounds read low 0.987 | S. cerevisiae deletion strains, locus YLR221C, strain rsa3, active compounds read low 1.03 | S. cerevisiae deletion strains, locus YLR258W, strain gsy2, active compounds read low 0.96 | S. cerevisiae deletion strains, locus YLR262C, strain YPT6 (second series), active compounds read low 0.987 | S. cerevisiae deletion strains, locus YLR262C, strain YPT6, active compounds read low 0.915 | S. cerevisiae deletion strains, locus YLR268W, strain sec22, active compounds read low 0.981 | S. cerevisiae deletion strains, locus YLR320W, strain mms22, active compounds read low 0.993 | S. cerevisiae deletion strains, locus YLR330W, strain CHS5, active compounds read low 0.985 | S. cerevisiae deletion strains, locus YLR342W, strain FKS1 (second series), active compounds read low 0.96 | S. cerevisiae deletion strains, locus YLR342W, strain FKS1, active compounds read low 0.99 | S. cerevisiae deletion strains, locus YLR357W, strain rsc2, active compounds read low 0.948 | S. cerevisiae deletion strains, locus YLR370C, strain arc18, active compounds read low 0.959 | S. cerevisiae deletion strains, locus YLR371W, strain rom2, active compounds read low 0.992 | S. cerevisiae deletion strains, locus YLR384C, strain iki3, active compounds read low 0.979 | S. cerevisiae deletion strains, locus YLR418C, strain cdc73, active compounds read low 1.03 | S. cerevisiae deletion strains, locus YML016C, strain PPZ1, active compounds read low 0.984 | S. cerevisiae deletion strains, locus YML032C, strain rad52, active compounds read low 0.944 | S. cerevisiae deletion strains, locus YML120C, strain ndi1, active compounds read low 0.987 | S. cerevisiae deletion strains, locus YML124C, strain tub3, active compounds read low 0.989 | S. cerevisiae deletion strains, locus YMR058W, strain fet3, active compounds read low 0.979 | S. cerevisiae deletion strains, locus YMR078C, strain ctf18, active compounds read low 0.972 | S. cerevisiae deletion strains, locus YMR125W, strain sto1, active compounds read low 0.945 | S. cerevisiae deletion strains, locus YMR129W, active compounds read low 0.969 | S. cerevisiae deletion strains, locus YMR205C, strain PFK2, active compounds read low 0.992 | S. cerevisiae deletion strains, locus YMR223W, strain ubp8, active compounds read low 1.01 | S. cerevisiae deletion strains, locus YMR231W, strain pep5, active compounds read low 0.981 | S. cerevisiae deletion strains, locus YMR307W, strain GAS1, active compounds read low 0.922 and 0.985 | S. cerevisiae deletion strains, locus YNL067W, strain RPL9B, active compounds read low 1.02 | S. cerevisiae deletion strains, locus YNL071W, strain lat1, active compounds read low 0.964 | S. cerevisiae deletion strains, locus YNL153C, strain GIM3, active compounds read low 1.01 | S. cerevisiae deletion strains, locus YNL175C, strain NOP13, active compounds read low 1.04 | S. cerevisiae deletion strains, locus YNL183C, strain NPR1, active compounds read low 0.908 | S. cerevisiae deletion strains, locus YNL197C, strain WHI3, active compounds read low 0.989 | S. cerevisiae deletion strains, locus YNL209W, strain ssb2, active compounds read low 0.976 | S. cerevisiae deletion strains, locus YNL224C, strain SQS1, active compounds read low 1 | S. cerevisiae deletion strains, locus YNL233W, strain BNI4, active compounds read low 1.03 | S. cerevisiae deletion strains, locus YNL271C, strain bni1, active compounds read low 0.967 | S. cerevisiae deletion strains, locus YNL307C, strain MCK1, active compounds read low 0.983 | S. cerevisiae deletion strains, locus YNL322C, strain KRE1 (second series), active compounds read low 0.943 | S. cerevisiae deletion strains, locus YNR049C, strain mso1, active compounds read low 0.959 | S. cerevisiae deletion strains, locus YNR052C, strain pop2, active compounds read low 0.985 | S. cerevisiae deletion strains, locus YOL006C, strain TOP1, active compounds read low 1.11 | S. cerevisiae deletion strains, locus YOL012C, strain htz1 1.27 | S. cerevisiae deletion strains, locus YOL147C, strain pex11, active compounds read low 0.99 | S. cerevisiae deletion strains, locus YOR001W, strain rrp6, active compounds read low 1.03 | S. cerevisiae deletion strains, locus YOR061W, strain CKA2, active compounds read low 0.969 | S. cerevisiae deletion strains, locus YOR069W, strain VPS5, active compounds read low 0.975 | S. cerevisiae deletion strains, locus YOR070C, strain gyp1, active compounds read low 0.984 | S. cerevisiae deletion strains, locus YOR080W, strain dia2, active compounds read low 0.963 | S. cerevisiae deletion strains, locus YOR083W, strain WHI5 (second series), active compounds read low 0.99 | S. cerevisiae deletion strains, locus YOR083W, strain WHI5, active compounds read low 0.94 | S. cerevisiae deletion strains, locus YOR106W, strain vam3, active compounds read low 0.918 | S. cerevisiae deletion strains, locus YOR136W, strain idh2, active compounds read low 0.987 | S. cerevisiae deletion strains, locus YOR144C, strain elg1, active compounds read low 0.987 | S. cerevisiae deletion strains, locus YOR184W, strain ser1, active compounds read low 0.976 | S. cerevisiae deletion strains, locus YOR265W, strain rbl2, active compounds read low 0.969 | S. cerevisiae deletion strains, locus YOR270C, strain vph1, active compounds read low 0.986 | S. cerevisiae deletion strains, locus YOR290C, strain snf2, active compounds read low 0.935 | S. cerevisiae deletion strains, locus YOR316C, strain cot1, active compounds read low 0.976 | S. cerevisiae deletion strains, locus YPL051W, strain arl3, active compounds read low 0.997 | S. cerevisiae deletion strains, locus YPL055C, strain LGE1, active compounds read low 0.992 | S. cerevisiae deletion strains, locus YPL078C, strain atp4, active compounds read low 0.952 | S. cerevisiae deletion strains, locus YPL106C, strain sse1, active compounds read low 0.899 | S. cerevisiae deletion strains, locus YPL240C, strain hsp82, active compounds read low 0.988 | S. cerevisiae deletion strains, locus YPL241C, strain CIN2, active compounds read low 0.997 | S. cerevisiae deletion strains, locus YPL256C, strain CLN2, active compounds read low 0.857 | S. cerevisiae deletion strains, locus YPR119W, strain clb2, active compounds read low 0.985 | S. cerevisiae deletion strains, locus YPR141C, strain kar3, active compounds read low 0.99 | S. cerevisiae deletion strains, locus YPR163C, strain tif3, active compounds read low 0.984 | S. cerevisiae deletion strains, locus YPR167C, strain met16, active compounds read low 0.994 | S. cerevisiae deletion strains, strain wtn01, active compounds read low 0.993 | S. cerevisiae strains, strain wild type, active compounds read low 0.984
active: S. cerevisiae deletion strains, locus YLR113W, strain HOG1, active compounds read low 0.838 | S. cerevisiae deletion strains, locus YNL248C, strain rpa49, active compounds read low 0.882 | S. cerevisiae deletion strains, locus YNL250W, strain rad50, active compounds read low 0.819 | S. cerevisiae deletion strains, locus YNL298W, strain CLA4, active compounds read low 0.896 | S. cerevisiae deletion strains, locus YOR231W, strain MKK1, active compounds read low 0.84
